Results from PMC7826789 (International Journal of Molecular Sciences, 2021).

Columns and labels:
Conditions in all cases: Compound Concentration (nM):1000
CSF1R = system: CSF1R
CSK = system: CSK
CSNK1A1L = system: CSNK1A1L
CSNK1A1 = system: CSNK1A1
CSNK1D = system: CSNK1D
CSNK1E = system: CSNK1E
CSNK1G1 = system: CSNK1G1
CSNK1G2 = system: CSNK1G2
CSNK1G3 = system: CSNK1G3
CSNK2A1 = system: CSNK2A1
CSNK2A2 = system: CSNK2A2
CTK = system: T1, CTK
T1 construct: gene MATK

DAPK1 = system: DAPK1
DAPK2 = system: DAPK2
DAPK3 = system: DAPK3
DCAMKL1 = system: T2, DCAMKL1
T2 construct: gene DCLK1

DCAMKL2 = system: T3, DCAMKL2
T3 construct: gene DCLK2

DCAMKL3 = system: T4, DCAMKL3
T4 construct: gene DCLK3

DDR1 = system: DDR1
DDR2 = system: DDR2
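Also: KINOMEscan scanMAX binding as percent activity remaining versus control; lower means stronger binding.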

| SMILES | Percent Control (CSF1R) [%] | Percent Control (CSK) [%] | Percent Control (CSNK1A1L) [%] | Percent Control (CSNK1A1) [%] | Percent Control (CSNK1D) [%] | Percent Control (CSNK1E) [%] | Percent Control (CSNK1G1) [%] | Percent Control (CSNK1G2) [%] | Percent Control (CSNK1G3) [%] | Percent Control (CSNK2A1) [%] | Percent Control (CSNK2A2) [%] | Percent Control (CTK) [%] | Percent Control (DAPK1) [%] | Percent Control (DAPK2) [%] | Percent Control (DAPK3) [%] | Percent Control (DCAMKL1) [%] | Percent Control (DCAMKL2) [%] | Percent Control (DCAMKL3) [%] | Percent Control (DDR1) [%] | Percent Control (DDR2) [%] |
| --- | --- | --- | --- | --- | --- | --- | --- | --- | --- | --- | --- | --- | --- | --- | --- | --- | --- | --- | --- | --- |
| COC(=O)Nc1nc2ccc(Oc3ccc(NC(=O)Nc4cc(C(F)(F)F)ccc4F)cc3)cc2s1.Cl [GW693917A] | 2.3 | 70 | 92 | 83 | 100 | 98 | 96 | 100 | 94 | 91 | 68 | 91 | 95 | 100 | 100 | 95 | 86 | 100 | 0 | 5.8 |
| COc1cc(C=NNc2ncnc3c2cnn3-c2ccccc2)ccc1O [GW513184X] | 100 | 100 | 100 | 77 | 86 | 51 | 100 | 57 | 93 | 28 | 5.6 | 100 | 100 | 100 | 100 | 90 | 100 | 100 | 100 | 100 |
| COc1ccc2[nH]c3c4[nH]c5ccc(OC)cc5c4c4c(c3c2c1)C(=O)NC4=O [GW296115X] | 58 | 95 | 91 | 62 | 94 | 52 | 74 | 86 | 100 | 61 | 56 | 93 | 22 | 4.9 | 4.8 | 90 | 90 | 19 | 77 | 72 |
| COc1cc2ncn(-c3cc(O[C@H](C)c4ccccc4Cl)c(C(N)=O)s3)c2cc1OC [GSK237701A] | 63 | 88 | 60 | 88 | 100 | 100 | 85 | 89 | 100 | 83 | 34 | 78 | 55 | 81 | 79 | 77 | 100 | 100 | 100 | 74 |
| O=C(Nc1n[nH]c2nc(-c3ccc(O)cc3)c(Br)cc12)C1CC1 [SB-725317] | 100 | 100 | 100 | 100 | 100 | 85 | 100 | 100 | 100 | 87 | 85 | 100 | 55 | 34 | 34 | 89 | 100 | 3.5 | 98 | 100 |
| COc1ccc2c(-c3ccnc(Nc4cccc(OC(F)(F)F)c4)n3)cnn2n1 [GW810372X] | 100 | 100 | 100 | 92 | 100 | 100 | 98 | 100 | 100 | 67 | 59 | 100 | 100 | 98 | 100 | 100 | 100 | 100 | 100 | 100 |
| Cl.O=C(Nc1ccc(Oc2ccc3[nH]c(NC(=O)c4ccco4)nc3c2)cc1)Nc1cc(C(F)(F)F)ccc1F [GW683134A] | 1.5 | 85 | 90 | 100 | 98 | 93 | 100 | 100 | 100 | 88 | 91 | 100 | 100 | 83 | 89 | 87 | 100 | 82 | 0 | 5.1 |
| COc1ccc(COc2ccc(Cc3cnc(N)nc3N)cc2OC)cc1 [GW632580X] | – | 87 | 86 | 100 | 100 | 100 | 88 | 88 | 100 | 90 | 70 | 94 | 94 | 91 | 91 | 94 | 78 | 100 | 78 | 100 |
| CC(C)COC(=O)c1ccc2c(c1)/C(=C/Nc1ccc(S(N)(=O)=O)cc1)C(=O)N2 [GW416981X] | 100 | 100 | 50 | 99 | 100 | 100 | 96 | 94 | 100 | 9 | 1.5 | 100 | 24 | 9.4 | 9.8 | 38 | 100 | 4.6 | 100 | 100 |
| COc1cc(/C=N/Nc2ncnc3[nH]ncc23)ccc1O [GW578748X] | 93 | 67 | 94 | 61 | 57 | 60 | 67 | 42 | 79 | 8.7 | 7.7 | 97 | 78 | 75 | 48 | 68 | 100 | 68 | 100 | 100 |
| NS(=O)(=O)c1ccc(N/N=C2\C(=O)Nc3ccc(-c4cnco4)cc32)cc1 [GW276655] | 100 | 92 | 78 | 76 | 60 | 96 | 100 | 72 | 91 | 50 | 7 | 78 | 60 | 70 | 56 | 78 | 87 | 100 | 100 | 100 |
